What all share (design): scale not given: direction of the effect not stated beside the values
Assay [1] addresses Protein translocase subunit SecA (Escherichia coli (strain K12)) (UniProt P10408). The experiment in a line: Assay to Identify E. coli SecA ATPase Inhibitors. It counts as functional. Conditions: 30 µM.
For assay [2], the target named is T1, Ubiquitin-activating enzyme e1, putative (Leishmania donovani (strain BPK282A1)) (UniProt E9BSI1).
T1 sequence (whole entry): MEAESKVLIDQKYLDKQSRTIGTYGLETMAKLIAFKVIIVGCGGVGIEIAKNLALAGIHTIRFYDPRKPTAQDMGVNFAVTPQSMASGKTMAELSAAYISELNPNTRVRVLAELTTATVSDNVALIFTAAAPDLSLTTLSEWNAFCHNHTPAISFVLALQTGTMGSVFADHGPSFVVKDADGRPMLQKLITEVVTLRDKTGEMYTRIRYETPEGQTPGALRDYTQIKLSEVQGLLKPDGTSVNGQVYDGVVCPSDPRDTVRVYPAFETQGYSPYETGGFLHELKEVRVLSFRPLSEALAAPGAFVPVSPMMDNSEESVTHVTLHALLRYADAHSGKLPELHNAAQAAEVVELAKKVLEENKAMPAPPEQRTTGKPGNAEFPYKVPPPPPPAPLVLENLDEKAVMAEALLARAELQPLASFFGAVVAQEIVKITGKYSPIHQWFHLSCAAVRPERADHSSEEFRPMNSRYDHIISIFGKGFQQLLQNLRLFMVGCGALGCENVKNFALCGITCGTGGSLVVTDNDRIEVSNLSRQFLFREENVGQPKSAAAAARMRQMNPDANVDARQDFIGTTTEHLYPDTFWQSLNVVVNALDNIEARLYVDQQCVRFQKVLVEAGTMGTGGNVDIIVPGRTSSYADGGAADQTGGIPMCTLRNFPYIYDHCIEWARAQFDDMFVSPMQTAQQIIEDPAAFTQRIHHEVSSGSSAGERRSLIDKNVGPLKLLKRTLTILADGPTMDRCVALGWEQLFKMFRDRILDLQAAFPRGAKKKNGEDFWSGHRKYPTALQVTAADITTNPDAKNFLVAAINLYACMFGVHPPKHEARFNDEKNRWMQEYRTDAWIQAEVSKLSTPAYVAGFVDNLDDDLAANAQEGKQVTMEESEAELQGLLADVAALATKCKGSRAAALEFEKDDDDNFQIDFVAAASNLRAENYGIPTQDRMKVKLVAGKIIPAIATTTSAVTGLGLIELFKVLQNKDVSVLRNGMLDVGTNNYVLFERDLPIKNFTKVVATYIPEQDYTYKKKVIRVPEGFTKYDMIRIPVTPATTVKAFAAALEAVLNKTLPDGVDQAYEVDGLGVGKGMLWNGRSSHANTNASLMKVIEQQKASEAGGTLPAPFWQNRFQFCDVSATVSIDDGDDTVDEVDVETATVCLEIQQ
The experiment in a line: Leishmania donovani Ubiquitin Activating Enzyme (LdE1). Conditions: 30 µM. It counts as functional.

Assay [3] deals with Sialic acid-binding Ig-like lectin 9 (Homo sapiens) (UniProt Q9Y336). The experiment in a line: Hs-Siglec9 ALPHAscreen SOP 20170721. Conditions: 10 µM. For orientation: Bead proximity is the source of the signal in Alpha formats.
A further assay has as its system Trypanosoma cruzi. The experiment in a line: Trypanosoma cruzi phosphomannomutase and mannose-1-phosphate guanylyltransferase assay. It counts as functional. To be noted: 10 µM.
The target in assay [4] is T2, Arginase-2, mitochondrial (Homo sapiens) (UniProt P78540).
T2 sequence (whole entry): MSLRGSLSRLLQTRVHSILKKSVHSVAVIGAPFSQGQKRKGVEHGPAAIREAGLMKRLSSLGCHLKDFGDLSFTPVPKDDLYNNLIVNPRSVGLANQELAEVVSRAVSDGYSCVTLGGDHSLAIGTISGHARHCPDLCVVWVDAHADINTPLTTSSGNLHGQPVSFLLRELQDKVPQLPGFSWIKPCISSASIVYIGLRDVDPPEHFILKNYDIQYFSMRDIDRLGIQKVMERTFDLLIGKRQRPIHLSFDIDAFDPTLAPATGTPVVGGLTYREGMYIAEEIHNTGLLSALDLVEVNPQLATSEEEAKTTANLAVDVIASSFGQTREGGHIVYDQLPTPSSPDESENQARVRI
The experiment in a line: in vitro enzyme assay to detect the production of urea directly proportional to the activity of Arginase II. Further: in the data most compounds retested in dose-response had high values. Type of assay: functional. To be noted: 33.3 µM.

In assay [5] the target is T3, Proteasome subunit beta (Trypanosoma cruzi) (UniProt O96673).
T3 sequence (whole entry): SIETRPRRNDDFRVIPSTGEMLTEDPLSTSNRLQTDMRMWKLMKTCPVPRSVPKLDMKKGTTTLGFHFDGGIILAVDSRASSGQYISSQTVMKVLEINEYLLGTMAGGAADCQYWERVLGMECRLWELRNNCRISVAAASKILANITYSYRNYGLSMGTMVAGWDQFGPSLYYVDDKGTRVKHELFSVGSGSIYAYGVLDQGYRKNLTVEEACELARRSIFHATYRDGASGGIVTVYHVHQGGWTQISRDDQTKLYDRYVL
The experiment in a line: Trypanosoma cruzi proteasome chymotrypsin-like activity (TcProtChymo) assay. Further: in the data most compounds retested in dose-response had high values. To be noted: 9.37 µM. Type of assay: functional.

Another assay is filed under the species Homo sapiens. The experiment in a line: To identify inhibition of the IFN signalling (Jak-Stat) pathway via expression of an eGFP reporter gene under the control of an IFN-stimulated response element (ISRE) containing MxA promoter. Type of assay: functional. Conditions: 30 µM.
The target of assay [6] is T4, Tyrosyl-tRNA synthetase, putative (Trypanosoma cruzi (strain CL Brener)) (UniProt Q4DSP6).
T4 sequence (whole entry): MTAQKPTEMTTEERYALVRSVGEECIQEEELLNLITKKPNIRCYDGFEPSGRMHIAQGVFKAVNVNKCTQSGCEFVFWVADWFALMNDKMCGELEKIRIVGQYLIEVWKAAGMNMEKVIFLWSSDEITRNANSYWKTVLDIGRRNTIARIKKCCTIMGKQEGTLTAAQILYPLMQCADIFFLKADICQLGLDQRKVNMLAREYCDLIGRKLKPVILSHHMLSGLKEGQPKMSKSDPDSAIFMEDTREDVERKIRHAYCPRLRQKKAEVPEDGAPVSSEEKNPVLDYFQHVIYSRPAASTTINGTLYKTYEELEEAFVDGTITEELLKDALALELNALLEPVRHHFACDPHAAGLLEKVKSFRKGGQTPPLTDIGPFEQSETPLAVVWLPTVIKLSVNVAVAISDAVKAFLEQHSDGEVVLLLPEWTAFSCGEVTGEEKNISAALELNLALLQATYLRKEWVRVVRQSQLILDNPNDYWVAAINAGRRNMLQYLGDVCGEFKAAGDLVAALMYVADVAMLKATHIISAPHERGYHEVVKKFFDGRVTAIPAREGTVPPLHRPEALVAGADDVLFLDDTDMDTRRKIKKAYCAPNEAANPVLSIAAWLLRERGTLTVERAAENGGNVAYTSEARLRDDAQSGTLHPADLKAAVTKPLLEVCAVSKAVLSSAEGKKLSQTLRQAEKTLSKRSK
The experiment in a line: Trypanosoma cruzi tyrosyl tRNA synthetase (TcYRS) _High Tyrosine SOP. Further: in the data most compounds retested in dose-response had high values. Conditions: 30 µM. It counts as functional.

Assay [7] addresses T4, Tyrosyl-tRNA synthetase, putative (Trypanosoma cruzi (strain CL Brener)). The experiment in a line: Trypanosoma cruzi tyrosyl tRNA synthetase (TcYRS) SOP. It counts as functional. Conditions: 30 µM.
Assay [8] has as its target Chromo domain-containing protein 1 (Saccharomyces cerevisiae (strain ATCC 204508 / S288c) (Baker's yeast)) (UniProt P32657). The experiment in a line: ScCHD-1 Enzyme Inhibition Assay. Further: in the data most compounds retested in dose-response had high values. Type of assay: functional. To be noted: 30 µM.
The target in assay [9] is AMP-activated protein kinase, AMPK (Homo sapiens) (UniProt P54646+O43741+P54619+Q9UGJ0+Q9Y478+Q13131+Q9UGI9). The experiment in a line: AMP-dependent Kinase enzyme assay. An in vitro enzyme assay that detects ADP turnover that is directly proportional to AMPK activity. This uses naive AMPK that is activated during the assay with MK-8722. Type of assay: functional. Conditions: 30 µM.

From ChEMBL document CHEMBL3988442, “University of Dundee, Small-Polar-MMV Screening Library” (2021) come the findings set out here.

Molecules are shown by their SMILES. For part of these data: Entries with a potency or affinity are not part of this list.

Sequence of Chromo domain-containing protein 1 (Saccharomyces cerevisiae (strain ATCC 204508 / S288c) (Baker's yeast)) (P32657 whole entry, the tested form may be a part): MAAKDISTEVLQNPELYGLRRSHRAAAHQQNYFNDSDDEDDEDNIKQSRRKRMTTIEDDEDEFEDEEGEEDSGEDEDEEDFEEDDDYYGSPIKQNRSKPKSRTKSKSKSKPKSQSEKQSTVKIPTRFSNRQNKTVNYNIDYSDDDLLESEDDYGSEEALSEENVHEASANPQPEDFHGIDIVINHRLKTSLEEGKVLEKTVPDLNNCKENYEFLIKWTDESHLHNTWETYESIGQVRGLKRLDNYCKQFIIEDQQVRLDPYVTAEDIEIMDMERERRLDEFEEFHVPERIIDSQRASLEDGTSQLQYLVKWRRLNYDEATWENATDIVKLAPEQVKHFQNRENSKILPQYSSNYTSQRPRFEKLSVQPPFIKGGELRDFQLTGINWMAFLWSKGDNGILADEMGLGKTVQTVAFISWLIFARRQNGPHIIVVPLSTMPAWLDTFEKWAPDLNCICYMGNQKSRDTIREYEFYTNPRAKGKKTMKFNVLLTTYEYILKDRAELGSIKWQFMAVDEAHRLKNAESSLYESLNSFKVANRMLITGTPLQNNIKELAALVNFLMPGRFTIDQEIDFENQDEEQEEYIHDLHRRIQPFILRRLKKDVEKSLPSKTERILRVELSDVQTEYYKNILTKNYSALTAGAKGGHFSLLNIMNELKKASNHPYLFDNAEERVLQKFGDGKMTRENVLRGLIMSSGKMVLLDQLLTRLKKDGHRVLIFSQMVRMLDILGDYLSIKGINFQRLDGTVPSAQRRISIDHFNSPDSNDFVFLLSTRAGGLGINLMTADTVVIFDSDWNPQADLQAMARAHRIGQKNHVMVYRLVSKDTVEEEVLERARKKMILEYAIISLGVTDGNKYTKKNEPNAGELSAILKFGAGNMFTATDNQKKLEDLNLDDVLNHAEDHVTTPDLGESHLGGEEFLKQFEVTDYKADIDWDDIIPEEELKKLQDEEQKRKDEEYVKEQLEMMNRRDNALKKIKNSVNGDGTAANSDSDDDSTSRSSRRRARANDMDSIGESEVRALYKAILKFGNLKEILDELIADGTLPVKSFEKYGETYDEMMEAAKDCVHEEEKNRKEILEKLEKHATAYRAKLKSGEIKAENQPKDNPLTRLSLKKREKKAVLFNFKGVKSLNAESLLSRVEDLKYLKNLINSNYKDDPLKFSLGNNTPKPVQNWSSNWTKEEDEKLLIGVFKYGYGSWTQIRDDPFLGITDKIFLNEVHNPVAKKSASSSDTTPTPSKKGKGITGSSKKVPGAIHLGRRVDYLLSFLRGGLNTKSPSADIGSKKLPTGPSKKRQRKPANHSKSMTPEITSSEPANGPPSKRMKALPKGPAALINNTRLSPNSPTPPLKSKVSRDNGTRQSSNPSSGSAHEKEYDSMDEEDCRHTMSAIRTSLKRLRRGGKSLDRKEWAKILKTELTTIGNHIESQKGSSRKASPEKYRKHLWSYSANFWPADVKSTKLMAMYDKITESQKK
Sequence of Protein translocase subunit SecA (Escherichia coli (strain K12)) (P10408 whole entry): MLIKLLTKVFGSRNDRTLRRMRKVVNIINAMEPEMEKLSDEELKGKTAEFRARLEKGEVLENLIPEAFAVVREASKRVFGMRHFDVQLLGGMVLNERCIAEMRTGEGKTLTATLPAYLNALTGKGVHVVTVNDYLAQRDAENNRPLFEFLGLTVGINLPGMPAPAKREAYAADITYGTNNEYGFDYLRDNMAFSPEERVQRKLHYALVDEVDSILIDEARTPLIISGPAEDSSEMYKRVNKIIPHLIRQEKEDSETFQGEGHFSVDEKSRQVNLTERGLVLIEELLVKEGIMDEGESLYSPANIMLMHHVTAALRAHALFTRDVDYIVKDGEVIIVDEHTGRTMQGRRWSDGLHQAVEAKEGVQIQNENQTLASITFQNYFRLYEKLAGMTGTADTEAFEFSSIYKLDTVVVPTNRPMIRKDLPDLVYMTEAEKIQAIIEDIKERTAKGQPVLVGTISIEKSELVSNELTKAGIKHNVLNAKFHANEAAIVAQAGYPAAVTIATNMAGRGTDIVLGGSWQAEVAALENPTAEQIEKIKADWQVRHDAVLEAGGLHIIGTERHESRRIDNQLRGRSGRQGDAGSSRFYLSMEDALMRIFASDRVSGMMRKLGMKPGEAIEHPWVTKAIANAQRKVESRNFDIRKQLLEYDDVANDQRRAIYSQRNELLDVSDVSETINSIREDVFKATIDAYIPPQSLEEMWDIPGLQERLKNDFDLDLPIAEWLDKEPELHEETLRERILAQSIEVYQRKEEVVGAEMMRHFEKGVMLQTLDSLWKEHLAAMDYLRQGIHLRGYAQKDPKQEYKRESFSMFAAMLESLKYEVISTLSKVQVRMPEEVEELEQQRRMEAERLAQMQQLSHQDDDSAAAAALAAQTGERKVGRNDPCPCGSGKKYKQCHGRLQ
Sequence of Sialic acid-binding Ig-like lectin 9 (Homo sapiens) (Q9Y336 whole entry): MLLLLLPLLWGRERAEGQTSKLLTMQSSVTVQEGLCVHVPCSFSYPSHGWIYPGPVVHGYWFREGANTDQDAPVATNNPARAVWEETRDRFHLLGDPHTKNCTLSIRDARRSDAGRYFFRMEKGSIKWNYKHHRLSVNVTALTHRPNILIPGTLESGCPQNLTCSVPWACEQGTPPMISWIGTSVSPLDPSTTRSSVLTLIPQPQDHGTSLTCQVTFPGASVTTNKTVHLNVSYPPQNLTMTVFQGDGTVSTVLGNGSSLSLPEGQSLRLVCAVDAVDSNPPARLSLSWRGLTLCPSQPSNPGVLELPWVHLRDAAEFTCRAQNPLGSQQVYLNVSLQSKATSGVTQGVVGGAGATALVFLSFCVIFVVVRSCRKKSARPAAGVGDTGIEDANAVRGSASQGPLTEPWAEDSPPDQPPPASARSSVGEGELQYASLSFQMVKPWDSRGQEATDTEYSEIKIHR

Take `COC(=O)COc1cccc(NS(=O)(=O)c2cc(C(=O)O)cs2)c1`: the Percent Effect in assay [1] is -0.923%; in assay [2] it was 17.9%; in assay [3] it was -17.3%; in the assay on Trypanosoma cruzi, 4.41%; in assay [4], -2.87%; in assay [5], 17.5%. For the same compound, the Percent Effect is 22.9% in the assay filed under Homo sapiens, 1.44% in assay [6], 20.5% in [7] and -7.25% in [8].

For `Cc1cc2c(=O)n3c(nc2s1)CCN(Cc1cnc(C(C)C)nc1)CC3`, the Percent Effect is -1.05% in assay [1]; 4% in [2]; -0.31% in [3]; -7.69% in the assay with Trypanosoma cruzi; 3.98% in assay [4]; 5.91% in assay [5]. For the same compound, the Percent Effect in the assay listed under Homo sapiens was 28.4%; in assay [6] it was 0%; in [7], 5%; in assay [8], -25.8%.

In the case of `Cn1nc2c(cc1=O)CN(Cc1nnc(-c3ccco3)o1)CC2`, the Percent Effect in assay [1] is -3.79%; in [2], 17.9%; in assay [3] it was -11.1%; in the assay with Trypanosoma cruzi, 4.6%; in [4], 1.23%; in assay [5] it was 13.2%. Further, the Percent Effect in the assay listed under Homo sapiens was 7.66%; in assay [6], 4.31%; in [7] it was 22.9%; in assay [8] it was 17.4%.

With `CCOCC1CC2(CCN(Cc3ccccn3)CC2)CO1` (configuration not stated), the Percent Effect is -9.03% in assay [1]; 1.3% in [2]; 1.88% in assay [3]; 0.292% in the assay with Trypanosoma cruzi; -2.83% in assay [4]; 11.7% in [5]. The Percent Effect was -4.94% in the assay filed under Homo sapiens, 2.63% in assay [6], 5.13% in assay [7] and 16.1% in [8].

Consider `O=C(c1ccnnc1)N1C[C@@H](OCC2CCOCC2)[C@H]2OCCC[C@H]21`, for which the Percent Effect was -4.07% in assay [1]; 1.3% in assay [2]; 6.81% in [3]; 5.55% in the assay on Trypanosoma cruzi; 14.6% in [4]; 0.618% in [5]. Besides, the Percent Effect in the assay filed under Homo sapiens was -6.79%; in assay [6], 0.526%; in assay [7] it was 7.69%; in assay [8], 96%.

With `CCc1nc(C2CCCN2C(=O)CCCn2cccn2)no1` (configuration not stated), the Percent Effect in assay [1] was -1.9%; in assay [2] it was 5.2%; in assay [3] it was 9.24%; with Trypanosoma cruzi, 4.66%; in assay [4], 8.4%; in [5], 8.25%. The Percent Effect in the assay filed under Homo sapiens was 4.76%; in assay [6], 1.96%; in assay [7], 4.71%; in assay [8], -9.39%.

As for `Cc1[nH]c2ccccc2c1-c1ccnc(NC[C@H](O)CO)n1`, the Percent Effect in assay [1] is -3.38%; in assay [2], 5.33%; in assay [3], -5%; with Trypanosoma cruzi it was -8.23%; in assay [4] it was -5.32%; in assay [5] it was 8.23%. In addition, the Percent Effect was 23.4% in the assay filed under Homo sapiens, -1.58% in [6], -7.69% in [7] and -13.5% in [8].

Take `CC(C)N1CCO[C@H]2CN(C(=O)c3ccoc3)C[C@H]21`: the Percent Effect in assay [1] is -6.85%; in assay [2], 3.9%; in assay [3] it was -7.81%; with Trypanosoma cruzi, -1.66%; in assay [4] it was 2.43%; in [5], 4.85%. The Percent Effect in the assay filed under Homo sapiens came out at 0.754%; in assay [6], 5.79%; in assay [7], 10.3%; in [8] it was 3.83%.

In the case of `CCc1cc(NCCCNS(C)(=O)=O)nc(-c2ccccn2)n1`, the Percent Effect in [9] was -7.82%.

For `Fc1cnc(N2CCOCC3(CCCN(c4nncs4)C3)C2)nc1` (configuration not stated), the Percent Effect in assay [1] was -8.43%; in [2], 6.49%; in assay [3], -1.88%; with Trypanosoma cruzi, -2.63%; in assay [4], -5.26%; in [5], 10.5%. Moreover, the Percent Effect in the assay filed under Homo sapiens is -23.8%; in [6], 1.58%; in [7] it was 7.69%; in assay [8] it was 0.128%.

For `CC(C)(C)c1nnc(CN2CCCC(Cn3cncn3)C2)o1` (configuration not stated), the Percent Effect was -2.1% in [1]; -2.56% in [2]; 0.0313% in [3]; 4.41% in the assay with Trypanosoma cruzi; 0.41% in assay [4]; -1.79% in assay [5]. Besides, the Percent Effect in the assay listed under Homo sapiens was 8%; in assay [6], 2.39%; in assay [7], 1.21%; in assay [8], -1.8%.

On to `Cc1cc(CN(C)C(=O)CC(C)C)no1`, for which the Percent Effect in assay [9] amounted to 0.491%.
